# Laboratory results from PubChem BioAssay (NCATS).
# “And” between values parts separate entries of the source, which are not always exact repeats. Equal values may be shown once. A number with no mark means an inactive call. Inconclusive results are not listed. The source made the active and inactive calls. Unless noted, calls come from the whole dose curve; as a rule, active = well fitted curve in the direction sought with a large enough effect; inconclusive = small, poorly fitted or top-dose-only effect, or another doubt; inactive = no such curve, though single readings can be large; an effect the other way counts as inactive or inconclusive.
# Assays:
# [1] = qHTS assay for small molecule agonists of the antioxidant response element (ARE) signaling pathway measured by Nrf2-dependant transcriptional activity (AID 720636; active = well fitted curve in the direction sought with a large enough effect in the repeat runs; an effect the other way counts as inactive or inconclusive; note: potency is the fitted concentration of half-maximal effect)
# Method in brief: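 Quantitative HTS format in HepG2 cells stably expressing an ARE-luciferase reporter; 16 hr compound treatment at 37 C, luciferase signal detected with ONE-Glo.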
# [2] = qHTS assay for small molecule antagonists of the retinoid-related orphan receptor gamma (ROR-gamma) signaling pathway - cell viability counter screen (AID 720652; active = well fitted curve in the direction sought with a large enough effect in the repeat runs; an effect the other way counts as inactive or inconclusive;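 note: compound exposure lasted 16 hr before ATP read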; note: potency is the fitted concentration of half-maximal effect)
# Method in brief: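 Cytotoxicity is quantified via intracellular ATP (CellTiter-Glo luminescence) in doxycycline-induced CHO ROR response element-luciferase reporter cells treated with compound for 16 hr at 37 C, 5% CO2.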
# [3] = qHTS assay for small molecule agonists of the antioxidant response element (ARE) signaling pathway measured by Nrf2-dependant transcriptional activity - cell viability counter screen (AID 720653; active = well fitted curve in the direction sought with a large enough effect in the repeat runs; an effect the other way counts as inactive or inconclusive; note: % is set by controls: 0 for no effect and ±100 for the full control effect); details: ARE-bla HepG2 viability, CellTiter-Glo ATP luminescence, 16 h; active compounds read low
# Method in brief: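 ARE-bla HepG2 cells (2,000/well) rested 5 hrs at 37C/5% CO2, then exposed to compounds in DMSO for 16 hrs. Viability was read in the same wells as intracellular ATP by luminescence, 30 min at room temperature after reagent addition.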
# [4] = qHTS Assay for Identifying Gametocytocidal Compounds (AID 743244); note: potency is the fitted concentration of half-maximal effect;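 for max response: % is set by controls: 0 for no effect and ±100 for the full control effect; actives lower the fluorescent signal which means gametocytes are killed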; details: P. falciparum 3D7 stage III-V gametocytes, alamarBlue, 72 h; max response: active compounds read low
# Method in brief: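 Stage III-V P. falciparum 3D7 gametocytes, 20,000 per well, were exposed to compounds for 72 h at 37C, 5% CO2. AlamarBlue was then added for 24 h and viability was read as fluorescence at Ex 525/Em 598 nm.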
# [5] = qHTS for compounds that reverse cellular toxicity of Amyloid beta (A-beta) peptide in yeast: LOPAC Validation Assay (AID 720559);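 note: plate controls were DMSO for no effect and equimolar ferric chloride plus clioquinol rescue for full effect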
# Method in brief: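 Here, A-beta-toxic yeast grow with test compounds at 30 C for 48 hr before optical density at 600 nm is recorded; data are normalized against DMSO and the FeCl3-clioquinol control.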
# [6] = qHTS for Activators of Parkin Expression: LOPAC Validation Assay (NLuc Reporter) (AID 720572;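 note: 0% = DMSO and 100% = positive control compound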)
# Method in brief: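 Neuronal line stably carrying a FLuc/NLuc coincidence reporter under the Parkin promoter, seeded 24 h, then dosed in 7-point series for 24 h at 37 C. NLuc luminescence read after FLuc; normalized to DMSO and positive control (100%).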
# [7] = qHTS for Activators of Parkin Expression: LOPAC Validation Assay (FLuc Reporter) (AID 720573;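 note: 0% = DMSO and 100% = positive control compounds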)
# Method in brief: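 Readout is FLuc luminescence from neuronal reporter cells (Parkin promoter, FLuc plus NLuc) after 24 h compound exposure in dose response. Values normalized to neutral DMSO and positive-control compounds.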
# [8] = target: T1, Hexokinase-4 (Homo sapiens) + Glucokinase regulatory protein (Homo sapiens) (UniProt P35557+Q14397); test: qHTS assay for inhibitors of recombinant human GCK-GKRP interaction: Diaphorase-coupled assay (AID 743205)
# Method in brief: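 Signal derives from resorufin generated by diaphorase, linked to GCK turnover of glucose (5 mM) and ATP (0.4 mM). Enzyme complex was added after a 20-minute compound preincubation and monitored for 30 minutes.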
# [9] = target: T1, Hexokinase-4 (Homo sapiens) + Glucokinase regulatory protein (Homo sapiens); test: qHTS assay for inhibitors of recombinant human GCK-GKRP interaction: ADP-Glo assay (AID 743206);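 note: plate controls were DMSO plus enzyme for no effect and no enzyme for full effect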
# Method in brief: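 GST-GCK and FLAG-GKRP (15 nM each in the dispensed mix, with 2 uM S6P) react with 0.4 mM ATP and 5 mM glucose (final) in Hepes pH 7.6 for 60 min at room temperature. ADP is measured by ADP-Glo luminescence.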
# [10] = target: T1, Hexokinase-4 (Homo sapiens) + Glucokinase regulatory protein (Homo sapiens); test: qHTS assay for inhibitors of recombinant human GCK-GKRP interaction: HTRF assay (AID 743207);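 note: 0% = DMSO with GCK present and -100% = DMSO wells lacking GCK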
# From the text: Glucokinase (GCK) is a glucose sensor in hepatocytes and pancreatic beta-cells. Hepatic GCK is regulated by glucokinase regulatory protein (GKRP), which is predominantly localized to the liver. GKRP binds to GCK inhibiting its activity in the fasting state while in the presence of glucose the GKRP is displaced. There is an additional layer of regulation by fructose 1-phosphate and fructose 6-phosphate, which inhibit and enhance the GCK-GKRP interaction, respectively. GCK plays a role in glucose homeostasis and there is an interest in the development of strategies to activate GCK to lower blood glucose levels in type 2 diabetes. To date the majority of effort has focused on direct activation of GCK and the assays developed herein look to activate GCK by inhibiting its binding to GKRP. A compound that inhibits the interaction of GCK with GKRP could be important for the treatment of diabetes and can also be used as a tool compound to further elucidate GCK-GKRP biology. To that end, we have developed an HTS biochemical assay using HTRF technology for to interrogate the GCK-GKRP interaction. This assay was screened against a small compound library to look for modulators of activity.
# 3 uL of 5 nM GST-GCK and 5 nM FLAG-GKRP proteins with 2 uM S6P (columns 1-2, 4-48; Millipore, Billerica, MA) are dispensed into Greiner, white solid-bottom 1536-well assay plates; columns 3 receive buffer without GCK as a control for maximum inhibition. Buffer contains 2 mM MgCl2, 25 mM KCl, 25 mM Hepes, 1 mM DTT, 0.1% Tween 20 and 0.025% BSA and the pH was adjusted to 7.1. Compounds (23 nL) are then transferred via Kalypsys pin tool equipped with 1536-pin array (10 nL slotted pins, V&P Scientific, San Diego, CA). The library compounds are in columns 5-48 and columns 1-4 serve as controls with DMSO in columns 1 and 3 and 26 mM 1:1.5 fold serial of gluckokinase activator (GKA-EMD) in column 2 and 26 mM of the glucokinase activator (GKA-EMD) in column 4. Following addition of compound, 1 uL of detection antibodies (anti-Flag XL 665 and anti-GST K in reconstitution buffer from Cisbio, Bedford, MA; 0.7 ng/well and 0.0945 ng/well, respectively) is added, and the mixture is allowed to equilibrate for 60 minutes at room temperature. Data are normalized to DMSO-treated control columns with (maximum signal) and without (minimum signal) enzyme. Plates were read on an Envision plate reader (PerkinElmer, Shelton, CT, USA) with excitation at 320 nm and dual-wavelength detection at the Fret donor wavelength (615 nm) and the FRET acceptor wavelength (665 nm).
# T1 sequence (P35557 whole entry, looked up): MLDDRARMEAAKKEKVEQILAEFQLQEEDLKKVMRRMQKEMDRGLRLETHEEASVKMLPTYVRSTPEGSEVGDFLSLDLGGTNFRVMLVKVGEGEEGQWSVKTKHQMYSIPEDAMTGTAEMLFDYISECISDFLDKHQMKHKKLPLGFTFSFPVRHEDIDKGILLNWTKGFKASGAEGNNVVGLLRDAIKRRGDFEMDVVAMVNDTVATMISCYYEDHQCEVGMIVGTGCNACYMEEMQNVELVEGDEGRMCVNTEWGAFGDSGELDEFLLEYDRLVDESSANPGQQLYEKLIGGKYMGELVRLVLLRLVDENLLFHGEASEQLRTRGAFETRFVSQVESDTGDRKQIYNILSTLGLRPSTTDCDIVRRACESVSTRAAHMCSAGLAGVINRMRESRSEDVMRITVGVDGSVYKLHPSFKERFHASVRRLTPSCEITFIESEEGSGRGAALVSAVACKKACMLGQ
# T1 sequence (Q14397 whole entry, looked up): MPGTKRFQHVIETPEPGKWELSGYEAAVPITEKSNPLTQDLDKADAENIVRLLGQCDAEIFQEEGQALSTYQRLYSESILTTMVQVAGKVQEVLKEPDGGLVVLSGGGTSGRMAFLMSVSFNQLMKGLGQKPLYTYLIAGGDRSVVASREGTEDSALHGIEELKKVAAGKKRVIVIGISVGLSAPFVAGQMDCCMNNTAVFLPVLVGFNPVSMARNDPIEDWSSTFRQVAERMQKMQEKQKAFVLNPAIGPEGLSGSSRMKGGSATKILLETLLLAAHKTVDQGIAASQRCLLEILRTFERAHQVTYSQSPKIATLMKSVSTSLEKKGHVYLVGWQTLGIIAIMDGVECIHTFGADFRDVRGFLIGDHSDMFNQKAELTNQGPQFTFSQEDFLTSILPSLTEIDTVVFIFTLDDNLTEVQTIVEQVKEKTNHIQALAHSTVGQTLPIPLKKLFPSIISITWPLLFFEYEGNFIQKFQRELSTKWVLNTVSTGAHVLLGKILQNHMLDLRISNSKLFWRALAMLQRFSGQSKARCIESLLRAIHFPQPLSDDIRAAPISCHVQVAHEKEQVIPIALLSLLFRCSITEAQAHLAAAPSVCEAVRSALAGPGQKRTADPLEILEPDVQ
smiles,measurement,setting,value
CCCCCCCCCCCC[N+](C)(C)CCOc1ccccc1,Potency,[1],inactive
same,Potency,[2],26.6 µM (active)
same,max response,[3],-6.97%
same,Potency,[4],8.91 µM (active)
O=C(O)c1nn(Cc2ccc(Cl)cc2Cl)c2ccccc12,outcome,[5],inactive
same,Potency,[6],inactive
same,outcome,[7],inactive
same,outcome,[8],inactive
same,outcome,[9],inactive
same,outcome,[10],inactive
same,max response,[4],-7.97% and 31%
CCNc1nc(Cl)nc(NCC)n1,Potency,[1],inactive
same,max response,[3],2.17%
same,max response,[4],2.85%
CCC(=O)O[C@H]1CC[C@H]2[C@@H]3CCC4=CC(=O)CC[C@]4(C)[C@H]3CC[C@]12C,Potency,[1],inactive
same,max response,[3],-2.38%
same,max response,[4],11.3%
CN(C)C(=S)SSC(=S)N(C)C,Potency,[1],42.2 µM (active)
same,Potency,[2],33.5 µM (active)
same,max response,[3],-25.3%
same,Potency,[4],0.0662 µM (active)
Oc1ccc(Cl)cc1Cc1cc(Cl)ccc1O,Potency,[1],inactive
same,max response,[3],-12%
CCCCCCCCC(=O)NCc1ccc(O)c(OC)c1,Potency,[1],inactive
same,max response,[3],-1.94%
same,max response,[4],-2.23%
CNC(=O)Oc1ccc2c(c1)[C@]1(C)CCN(C)[C@@H]1N2C,outcome,[8],inactive
same,Potency,[4],11.2 µM (active) and 3.55 µM (active)
C[C@H]1C(=O)O[C@@H]2CCN3CC=C(COC(=O)[C@](C)(O)[C@]1(C)O)[C@H]23,Potency,[1],inactive
same,max response,[3],-1.85%
same,max response,[4],14.3%
CC[C@H]1CN2CCc3cc(OC)c(OC)cc3[C@@H]2C[C@@H]1C[C@H]1NCCc2cc(OC)c(OC)cc21,outcome,[7],inactive
same,Potency,[4],1.41 µM (active)
N#Cc1nn(-c2c(Cl)cc(C(F)(F)F)cc2Cl)c(N)c1S(=O)C(F)(F)F (stereo unspecified),Potency,[1],inactive
same,max response,[3],-35.8%
same,max response,[4],6.82%
C[C@]12CC[C@H]3[C@@H](CC=C4C[C@@H](O)CC[C@@]43C)[C@@H]1CC[C@@H]2O,max response,[4],-0.897%
COP(=S)(OC)Oc1ccc(Sc2ccc(OP(=S)(OC)OC)cc2)cc1,max response,[3],-17.2%
same,max response,[4],1.05%
Oc1ccc(Cl)cc1Sc1cc(Cl)ccc1O,Potency,[1],inactive
COP(=O)(OC)OC=C(Cl)Cl,Potency,[1],inactive
same,Potency,[2],inactive
same,max response,[3],-9.52% [middle of 4 runs]
same,max response,[4],-6.93%
NC(=O)CN1CCCC1=O,outcome,[5],inactive
same,Potency,[6],inactive
same,outcome,[7],inactive
same,outcome,[8],inactive
same,outcome,[9],inactive
same,outcome,[10],inactive
same,max response,[4],0.359% and -8.59%
